Laboratory results: PubChem BioAssay
The source made the active and inactive calls. Unless noted, the rule behind the calls is not given here.

Columns and labels:
[1] = compound effects on lung adenocarcinoma cell viability – A549, calcein-AM fluorescence, 48 h, basal, profiling panel (AID 1162); conditions: higher = more signal; note: test concentration not given here
[2] = compound effects on differentiated 3T3-L1 adipocyte viability – cell-based, 3T3-L1 adipocytes, calcein-AM fluorescence, 48 h, basal, profiling panel (AID 1163); conditions: 3T3-L1 adipocytes viability, higher = more signal; note: test concentration not given here
[3] = compound effects on hepatocellular carcinoma cell viability – HepG2, calcein-AM fluorescence, 48 h, basal, profiling panel (AID 1164); conditions: higher = more signal; note: test concentration not given here
[4] = compound effects on multiple myeloma cell viability – MM1S, calcein-AM fluorescence, 48 h, basal, profiling panel (AID 1165); conditions: higher = more signal; note: test concentration not given here
[5] = calcein-AM signal in unstimulated myeloma cells – cell-based, calcein-AM fluorescence, 48 h, PK04 Diversity Set, profiling panel (AID 1166); conditions: RPMI8226 myeloma viability, higher = more signal;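 note: cells grown under basal conditions without added stimulus; test concentration not given here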
[6] = JC-1 mitochondrial signal, unstimulated HepG2 cells – cell-based, JC-1 fluorescence, 24 h, 100 nL compound, profiling panel (AID 1167); conditions: HepG2 mitochondrial potential, higher = more signal; note: test concentration not given here
[7] = JC-1 mitochondrial signal, unstimulated adipocytes – cell-based, JC-1 fluorescence, 3T3-L1 adipocytes, 24 h, 100 nL compound, profiling panel (AID 1168); conditions: JC-1 mitochondrial fluorescence, higher = more signal, called active from +8 up or from −8 down; note: test concentration not given here
[8] = JC-1 mitochondrial signal, unstimulated myeloma cells – cell-based, JC-1 fluorescence, RPMI8226, 24 h, 100 nL compound, profiling panel (AID 1169); conditions: JC-1 mitochondrial potential fluorescence, higher = more signal; note: test concentration not given here
[9] = JC-1 mitochondrial signal, unstimulated MM1S myeloma – cell-based, JC-1 fluorescence, 24 h, 100 nL compound, profiling panel (AID 1170); conditions: MM1S mitochondrial potential, higher = more signal; note: test concentration not given here
[10] = resazurin metabolic signal in A549 cells – cell-based, resazurin fluorescence, 24 h, PK04 Diversity Set, profiling panel (AID 1171); conditions: A549 viability, higher = more signal, called active from +8 up or from −8 down; note: test concentration not given here
[11] = resazurin metabolic signal in HepG2 cells – cell-based, resazurin fluorescence, 24 h, PK04 Diversity Set, profiling panel (AID 1172); conditions: HepG2 viability, higher = more signal; note: test concentration not given here
[12] = budding yeast growth changes without added modifier – OD600, strain BY4716, 24 h, basal condition, primary screen (AID 1173); conditions: S. cerevisiae BY4716 growth, OD600, 24 h; higher = more signal, called active from +8 up or from −8 down
[13] = viability profiling in MM1S myeloma cells – cell-based, resazurin fluorescence, basal, 24 h, PK04 Diversity Set, profiling panel (AID 1174); conditions: higher = more signal, called active from +8 up or from −8 down; note: test concentration not given here
[14] = biological target: Dihydroorotate dehydrogenase (quinone), mitochondrial (Plasmodium falciparum (isolate 3D7)) (UniProt Q08210); experiment: inhibition of P. falciparum DHODH – biochemical, C-terminal His tag, absorbance 600 nm, primary screen (AID 1175); conditions: PfDHODH enzyme, DCIP absorbance 600 nm; higher = more signal, called active from +8 up or from −8 down;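 note: recombinant parasite enzyme with a five histidine tag at its C terminus; test concentration not given here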
Sequence of Dihydroorotate dehydrogenase (quinone), mitochondrial (Plasmodium falciparum (isolate 3D7)) (Q08210 whole entry, looked up): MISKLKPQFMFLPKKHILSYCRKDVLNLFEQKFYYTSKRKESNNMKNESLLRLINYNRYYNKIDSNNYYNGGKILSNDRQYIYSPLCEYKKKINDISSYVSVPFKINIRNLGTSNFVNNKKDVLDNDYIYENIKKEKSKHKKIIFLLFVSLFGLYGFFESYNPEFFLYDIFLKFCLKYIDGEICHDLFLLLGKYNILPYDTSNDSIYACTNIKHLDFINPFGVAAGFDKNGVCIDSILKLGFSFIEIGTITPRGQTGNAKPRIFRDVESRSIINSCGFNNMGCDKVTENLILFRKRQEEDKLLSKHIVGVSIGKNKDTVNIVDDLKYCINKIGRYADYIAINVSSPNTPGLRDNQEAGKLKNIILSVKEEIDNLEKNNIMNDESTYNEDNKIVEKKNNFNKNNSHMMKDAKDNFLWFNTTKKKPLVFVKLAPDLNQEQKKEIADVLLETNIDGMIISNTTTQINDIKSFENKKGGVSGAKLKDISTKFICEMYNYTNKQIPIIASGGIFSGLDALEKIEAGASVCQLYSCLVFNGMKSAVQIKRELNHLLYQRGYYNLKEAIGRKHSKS

[15] = inhibition of PAO1 biofilm formation – strain PAO1, LB-PBS medium, absorbance 600 nm, primary screen (AID 1176); note: test concentration not given here; conditions: P. aeruginosa PAO1 growth/biofilm, A600, 12 h; higher = more signal
[16] = growth modulation of vineyard yeast isolate – strain RM11-1a, OD600, basal, 24 h, primary screen (AID 1177);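 note: cultures grown under basal conditions with no added stressor; test concentration not given here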; conditions: S. cerevisiae RM11-1a growth, OD600, 24 h; higher = more signal, called active from +8 up or from −8 down
[17] = growth of efflux-deficient E. coli DRC39 – strain DRC39, OD650, 24 h, E. coli filamentation inducers, primary screen (AID 1178);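 note: growth measured as culture turbidity by optical density at 650 nm; test concentration not given here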; conditions: E. coli DRC39 acrAB, higher = more signal, called active from +8 up or from −8 down
[18] = growth of efflux-deficient E. coli DRC39 – strain DRC39, OD650, 48 h, E. coli filamentation inducers, primary screen (AID 1179);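 note: screen aims at cell division blockers that make cells filament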; conditions: E. coli DRC39 delta-acrAB growth, higher = more signal, called active from +8 up or from −8 down
[19] = viability profiling in RPMI8226 myeloma cells – cell-based, resazurin fluorescence, basal, 24 h, PK04 Diversity Set, profiling panel (AID 1180); conditions: higher = more signal;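 note: RPMI8826 multiple myeloma cell line at 5000 cells per well; test concentration not given here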
[20] = biological target: E3 ubiquitin-protein ligase XIAP (Homo sapiens) (UniProt P98170); experiment: small molecules binding XIAP protein – biophysical, small-molecule microarray, fluorescence 635 nm, primary screen (AID 1181); conditions: higher = more signal;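 note: score merges 667 nm emission and signal to noise over triplicate slides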
Sequence of E3 ubiquitin-protein ligase XIAP (Homo sapiens) (P98170 whole entry, looked up): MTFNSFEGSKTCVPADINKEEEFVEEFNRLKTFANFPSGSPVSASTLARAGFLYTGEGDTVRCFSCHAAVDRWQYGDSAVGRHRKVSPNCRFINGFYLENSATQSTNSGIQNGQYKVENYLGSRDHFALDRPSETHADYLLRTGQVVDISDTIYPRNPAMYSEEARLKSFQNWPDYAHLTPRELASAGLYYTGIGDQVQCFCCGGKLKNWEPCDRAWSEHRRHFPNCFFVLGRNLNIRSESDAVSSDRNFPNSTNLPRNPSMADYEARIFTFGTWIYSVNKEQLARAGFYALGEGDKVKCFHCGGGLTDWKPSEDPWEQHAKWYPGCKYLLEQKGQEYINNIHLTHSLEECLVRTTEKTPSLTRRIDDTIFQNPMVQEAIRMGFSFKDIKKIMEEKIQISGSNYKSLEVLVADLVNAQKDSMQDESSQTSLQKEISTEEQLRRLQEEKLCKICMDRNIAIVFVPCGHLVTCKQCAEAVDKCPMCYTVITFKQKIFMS

[N-]=[N+]=NCc1ccccc1C[C@@]1(C(=O)NCc2ccccc2)N=C(c2ccc(OCCCO)cc2)O[C@@H]1c1ccccc1N=[N+]=[N-]
z-score [1]: 0.0629
z-score [2]: -1.67
z-score [3]: -0.236
z-score [4]: -2.78
z-score [5]: -3.5
z-score [6]: 0.917
z-score [7]: 0.898 (inactive)
z-score [8]: -1.11
z-score [9]: -1.24
z-score [10]: -0.0617 (inactive)
z-score [11]: 0.279
z-score [12]: 0.85 (inactive)
z-score [13]: -0.806 (inactive)
composite z-score [14]: 0.805 (inactive)
z-score [15]: 1.39 (inactive)
z-score [16]: 1.49 (inactive)
z-score [17]: 0.423 (inactive)
z-score [18]: -0.335 (inactive)
z-score [19]: -0.686
composite z-score [20]: -0.11

C=CCC(OC(C)=O)[C@@H]1[C@@H](N(Cc2cccc3ccccc23)C(=O)Cc2ccc(F)cc2)c2cc(OCCCO)ccc2N1C(=O)c1ccc2ccccc2n1 (stereo not given in full)
z-score [1]: -0.359
z-score [2]: 0.389
z-score [3]: -0.117
z-score [4]: 0.866
z-score [5]: -0.381
z-score [6]: 1.69
z-score [7]: -0.109 (inactive)
z-score [8]: 0.515
z-score [9]: -0.669
z-score [10]: 0.067 (inactive)
z-score [11]: -0.157
z-score [12]: 0.0526 (inactive)
z-score [13]: 0.263 (inactive)
composite z-score [14]: 0.451 (inactive)
z-score [15]: 0.501 (inactive)
z-score [16]: -0.142 (inactive)
z-score [17]: -0.406 (inactive)
z-score [18]: 0.0816 (inactive)
z-score [19]: 0.493
composite z-score [20]: 0.357

CCOC(=O)c1ccc(NC(=O)O[C@H]2[C@H](OC(=O)Nc3ccc4c(c3)OCO4)[C@H](OC(=O)Nc3ccc4c(c3)OCO4)[C@@H](OC)O[C@@H]2CO)cc1
z-score [1]: -0.83
z-score [2]: 0.529
z-score [3]: -1.02
z-score [4]: -0.982
z-score [5]: -1.21
z-score [6]: -0.691
z-score [7]: -0.289 (inactive)
z-score [8]: -0.576
z-score [9]: -1.09
z-score [10]: -0.824 (inactive)
z-score [11]: -1.09
z-score [12]: 1.12 (inactive)
z-score [13]: -1.55 (inactive)
composite z-score [14]: -0.57 (inactive)
z-score [15]: 0.95 (inactive)
z-score [16]: 1.57 (inactive)
z-score [17]: 1.11 (inactive)
z-score [18]: 0.311 (inactive)
z-score [19]: -1.36
composite z-score [20]: 0.32

C=CC[C@]1(C(=O)NCCN2CCOCC2)N=C(c2ccc(OCCCO)cc2)O[C@H]1c1ccccc1CN=[N+]=[N-]
z-score [1]: 0.779
z-score [2]: 0.885
z-score [3]: 0.187
z-score [4]: 0.81
z-score [5]: -0.221
z-score [6]: 2.76
z-score [7]: 0.0141 (inactive)
z-score [8]: -1.08
z-score [9]: -0.244
z-score [10]: 1.2 (inactive)
z-score [11]: 0.735
z-score [12]: -1.01 (inactive)
z-score [13]: 0.33 (inactive)
composite z-score [14]: 0.453 (inactive)
z-score [15]: -1.17 (inactive)
z-score [16]: 0.724 (inactive)
z-score [17]: 1.31 (inactive)
z-score [18]: 0.351 (inactive)
z-score [19]: 0.485
composite z-score [20]: -0.209

COC(=O)[C@@]1(Cc2ccc(OC)cc2)[C@@H]2C(=CC(=O)[C@H]2CC(=O)C(=O)N(C)C)CN1C(=O)c1ccccc1
z-score [1]: -1.85
z-score [2]: 0.271
z-score [3]: -1.12
z-score [4]: -2.29
z-score [5]: -4.37
z-score [6]: 0.607
z-score [7]: -0.283 (inactive)
z-score [8]: -0.843
z-score [9]: -1.16
z-score [10]: -1.34 (inactive)
z-score [11]: -1.2
z-score [12]: 1.61 (inactive)
z-score [13]: -2.16 (inactive)
composite z-score [14]: -0.626 (inactive)
z-score [15]: 2.16 (inactive)
z-score [16]: 0.625 (inactive)
z-score [17]: -0.575 (inactive)
z-score [18]: -0.798 (inactive)
z-score [19]: -3.26
composite z-score [20]: 0.22

COC(=O)C1=CC(CCCO)=CC(C2CC2)N(C)C=C1C(=O)OC (stereo not given)
z-score [1]: 2.6
z-score [2]: 0.435
z-score [3]: 1.45
z-score [4]: 0.828
z-score [5]: 2.02
z-score [6]: 0.63
z-score [7]: -0.757 (inactive)
z-score [8]: -0.225
z-score [9]: -1.27
z-score [10]: -0.951 (inactive)
z-score [11]: 0.421
z-score [12]: -0.589 (inactive)
z-score [13]: -0.463 (inactive)
composite z-score [14]: -1.43 (inactive)
z-score [15]: 0.82 (inactive)
z-score [16]: -1.09 (inactive)
z-score [17]: 1.04 (inactive)
z-score [18]: 1.58 (inactive)
z-score [19]: -0.0242
composite z-score [20]: 0.0054

O=C1O[C@H](c2ccccc2)[C@H](c2ccccc2)N2[C@H]1[C@@H](C(=O)Nc1nc3ccccc3s1)[C@]1(C(=O)Nc3ccccc31)[C@H]2c1ccc(OCCO)cc1
z-score [1]: -0.52
z-score [2]: 0.0354
z-score [3]: 0.349
z-score [4]: -1.68
z-score [5]: -1.35
z-score [6]: -1.99
z-score [7]: 3.24 (inactive)
z-score [8]: -1.07
z-score [9]: -1.83
z-score [10]: 0.0237 (inactive)
z-score [11]: 0.0114
z-score [12]: 0.445 (inactive)
z-score [13]: -1.08 (inactive)
composite z-score [14]: -1.8 (inactive)
z-score [15]: 3.02 (inactive)
z-score [16]: 1.68 (inactive)
z-score [17]: -0.476 (inactive)
z-score [18]: 0.282 (inactive)
z-score [19]: -2.02
composite z-score [20]: -0.356

CCOC(=O)C[C@H]1[C@H](OC(=O)c2cc3ccccc3oc2=O)[C@@H](NC(=O)Cc2ccc(OC)cc2)c2cc(OCCCO)ccc2N1C(=O)c1ccc2ccccc2n1
z-score [1]: 0.167
z-score [2]: 0.66
z-score [3]: 0.493
z-score [4]: -0.171
z-score [5]: 0.865
z-score [6]: -0.917
z-score [7]: -0.0891 (inactive)
z-score [8]: -0.265
z-score [9]: 0.429
z-score [10]: -0.341 (inactive)
z-score [11]: -0.604
z-score [12]: -1.05 (inactive)
z-score [13]: -0.377 (inactive)
composite z-score [14]: 0.0564 (inactive)
z-score [15]: -0.234 (inactive)
z-score [16]: -0.315 (inactive)
z-score [17]: 0.928 (inactive)
z-score [18]: 0.337 (inactive)
z-score [19]: -0.0615
composite z-score [20]: -0.0414

COc1ccc(CCN2C(=O)[C@@]3(Cc4ccccc42)c2ccccc2C(=O)N(Cc2ccccc2OC)[C@H]3c2ccc(CO)cc2)cc1
z-score [1]: -0.391
z-score [2]: 0.677
z-score [3]: -0.264
z-score [4]: -1.98
z-score [5]: -0.996
z-score [6]: 0.0826
z-score [7]: 0.16 (inactive)
z-score [8]: 0.718
z-score [9]: 0.464
z-score [10]: 0.271 (inactive)
z-score [11]: -0.736
z-score [12]: -0.158 (inactive)
z-score [13]: 0.289 (inactive)
composite z-score [14]: -4.65 (inactive)
z-score [15]: -0.0065 (inactive)
z-score [16]: -1.16 (inactive)
z-score [17]: 0.981 (inactive)
z-score [18]: 0.339 (inactive)
z-score [19]: 1.01
composite z-score [20]: -0.194
